Among all 93,000 compounds or so, about 65 (0.07%) were called active. The sample as a whole holds a higher share of actives than the screen did. Unmarked numbers belong to inactive results.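 The calls were made as follows: active = 10 µM primary screen giving 50% or more activity, confirmed by 40% or more on retest at that dose; inactive = the rest.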

The target of this assay is Integrin beta-2 (Homo sapiens) + Integrin alpha-M (Homo sapiens) (UniProt P05107+P11215). The assay is described as follows: agonists of integrin CD11b/CD18-fibrinogen binding – K562 cells, luminescence, primary screen (AID 1499). Conditions: K562 CD11b/CD18 adhesion to fibrinogen, ATPlite luminescence; at 10 µM; hits give high values. Background: Cellular ATP, detected with luciferase, serves as a proxy for viable cell number.
Sequence of Integrin beta-2 (Homo sapiens) + Integrin alpha-M (Homo sapiens) (P05107 whole entry, looked up, other chains not shown): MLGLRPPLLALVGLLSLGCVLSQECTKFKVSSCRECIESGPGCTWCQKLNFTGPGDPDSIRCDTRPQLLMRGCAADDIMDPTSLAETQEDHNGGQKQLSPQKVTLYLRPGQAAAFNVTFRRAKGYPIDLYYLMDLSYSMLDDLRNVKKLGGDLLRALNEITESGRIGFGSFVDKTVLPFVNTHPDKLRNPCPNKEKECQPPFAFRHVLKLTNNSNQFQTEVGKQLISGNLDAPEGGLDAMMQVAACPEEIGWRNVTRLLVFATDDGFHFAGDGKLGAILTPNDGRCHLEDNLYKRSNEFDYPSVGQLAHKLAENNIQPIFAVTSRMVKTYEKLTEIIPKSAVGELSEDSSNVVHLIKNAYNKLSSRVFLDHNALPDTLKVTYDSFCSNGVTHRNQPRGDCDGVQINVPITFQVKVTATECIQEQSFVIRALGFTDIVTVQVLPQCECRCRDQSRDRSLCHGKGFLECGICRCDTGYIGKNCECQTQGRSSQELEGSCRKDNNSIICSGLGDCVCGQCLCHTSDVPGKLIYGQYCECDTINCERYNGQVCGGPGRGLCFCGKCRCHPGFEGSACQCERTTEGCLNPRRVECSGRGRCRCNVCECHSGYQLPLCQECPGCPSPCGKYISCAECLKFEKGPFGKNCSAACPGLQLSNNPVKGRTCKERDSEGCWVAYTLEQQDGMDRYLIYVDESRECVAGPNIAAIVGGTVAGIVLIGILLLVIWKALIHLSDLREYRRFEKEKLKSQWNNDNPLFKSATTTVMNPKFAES
In the case of `COC(=O)c1ccc(C(=O)OC)c(NC(=S)N2CCN(c3cc(Cl)ccc3C)CC2)c1`, the activation is -1.1%.

With `COc1cc(Cl)c(C)cc1NC(=O)[C@@H]1CCCN1C(=O)c1cccs1`, the activation is -2.3%.

For the compound `O=C(CCCN1C(=O)/C(=C/c2ccco2)SC1=S)Nc1ccccc1`, the activation was 2.1%. As to `COC(=O)N/N=C/c1ccc(-c2ccc(Cl)c(Cl)c2)o1`, the activation is -1.3%. Turning to `O=C(NC(=S)Nc1ccc(NC(=O)c2cccs2)cc1)c1ccc([N+](=O)[O-])cc1`, the activation was 55.8%. In the case of `CCS(=O)(=O)Nc1cccc(-c2cc(-c3ccccc3)c3cc(C)ccc3n2)c1` it was -5.6%. In the case of `COc1cc(/C=N/NC(=O)CCc2n[nH]c(=O)[nH]c2=O)ccc1O` it was 15.1%; in that of `COCCn1c(C)cc(C2=NNC(=Nc3ccc(F)cc3)SC2)c1C`, 120% (active). In the case of `CCC1CCCCN1C(=S)Nc1ccc(SC(F)F)cc1` (stereo unspecified), the activation is 1.7%. Take `CCOC(=O)c1oc2c(CN3CCN(C)CC3)c(O)ccc2c(=O)c1-c1ccc(Br)cc1`: the activation is 2%.

Turning to `Cc1ccc(NC(=O)Nc2ccccc2)c(Br)c1`, the activation was 12.1%. In the case of `O=C1N(Cc2ccc3c(c2)OCO3)c2ccccc2C1(O)c1c[nH]c2ccccc12` (stereo unspecified) it was 65.9% (active); in that of `CCOc1ccc(NC(=O)COc2ccc(C(=O)NC3CCCc4ccccc43)cc2OC)cc1` (stereo unspecified), 37%. With `Cc1c(Br)c([N+](=O)[O-])nn1CC(=O)Nc1sc2c(c1C(=O)OC(C)C)CCC(C)C2` (stereo unspecified), the activation is 10.3%. In the case of `CC(NC(=S)Nc1ccccc1)C1COc2ccccc2O1` (stereo unspecified) it was -1.1%; in that of `CCOCCCNC(=O)C(=O)NCCCOCC`, -2.3%. As for `COc1ccc(C(=O)OCC(=O)NC(=O)CCSc2ccccc2)cc1`, the figure is 0.6%. Turning to `O=C(CN1CCN(c2ccccn2)CC1)N1CCc2ccccc21`, the activation is 3.8%. With `COc1cc(Cl)c(C)cc1NC(=O)COC(=O)c1cc(SC)ccc1Cl`, the activation is 0.1%. In the case of `COc1ccc(/C=C2/C(=O)OCc3cc(OC)c(OC)cc32)c(OC)c1` it was 4%; in that of `CC(=O)Nc1ccc(NC(=S)NC(=O)c2ccc([N+](=O)[O-])c(C)c2)cc1`, 0.9%. As for `Cc1ccccc1NC(=O)CSC1=NCCN1`, the activation is 3.2%. Consider `CC(=O)Nc1ccc(S(=O)(=O)N2CCN(c3ccc([N+](=O)[O-])c(NCCN4CCOCC4)c3)CC2)cc1`, for which the activation is 8.9%. With `Cc1ccc2[nH]cc(CCNC(=O)c3ccc([N+](=O)[O-])cc3)c2c1`, the activation was -1.3%.

With `Cc1cc([N+](=O)[O-])ccc1NC(=O)C1CCCO1` (stereo unspecified), the activation was 1.8%.

`N#Cc1c(-c2ccc(F)cc2)cc(C2CC2)nc1SCC(=O)c1cccs1`: the activation was 12.6%. Take `CC(C)CCSc1ncnc2c1oc1nc3c(cc12)COC(C)(C)C3`: the activation was 6.2%. In the case of `Cc1ccc(-n2c(SCC(=O)N3c4ccccc4Sc4ccccc43)nnc2-c2ccncc2)cc1` it was 7.2%; in that of `N#CC1(NC(=O)COc2ccc3oc4ccccc4c3c2)CCCCC1`, 10.2%; in that of `CCOc1ccc(/C=N/OCC(=O)NCc2cccs2)cc1`, -0.5%. In the case of `CC1(C)Cc2nc3sc4c(SCC(=O)NC(c5ccccc5)c5ccccc5)ncnc4c3cc2CO1` it was 93.6% (active); in that of `CSCCC(NC(=O)c1cc([N+](=O)[O-])cc([N+](=O)[O-])c1)c1nc2ccccc2[nH]1` (stereo unspecified), 22%. In the case of `Cc1ccc2nc(SCc3cn4c(C)cc(C)nc4n3)[nH]c2c1` it was -2.3%; in that of `O=C(Nc1ccccc1F)c1ccccc1-c1ccccc1`, 0.5%. Regarding `CCCc1c(C)nc2c(Br)cccc2c1Cl`, the activation is 2.4%. Take `C/C(=N/NC(=O)C1COc2ccccc2O1)c1ccco1` (stereo unspecified): the activation is 1.2%. Turning to `CCOc1ccc(CCNC(=O)CSc2cc(=O)n(C)c3ccc(Cl)cc23)cc1OCC`, the activation was 0.6%. As for `Cc1ccc(NC(=O)CC2C(=O)N(Cc3ccccc3)C(=S)N2NC(=O)c2cccc(F)c2)c(C)c1` (stereo unspecified), the activation was 2.6%.

As for `N#C/C(=C/c1cccc([N+](=O)[O-])c1)c1nnc2n1CCCCC2`, the activation was 1.1%.

In the case of `COc1ccc(Cl)cc1NC(=O)[C@@H]1CCCN1C(=O)c1cccs1`, the activation was 2.8%.

As to `O=C(Cc1ccc(-c2ccccc2)cc1)NC(c1ccccc1)c1ccccc1`, the activation is 0.5%. As for `O=C(CCCCn1c(=O)[nH]c2ccccc2c1=O)NCc1ccc2c(c1)OCO2`, the figure is -2%. In the case of `CCOC(=O)c1c(NC(=O)C2CCN(S(=O)(=O)c3ccc(Cl)cc3)CC2)sc2c1CCCC2` it was 15.1%; in that of `Oc1c(Br)cccc1/C=N/Nc1c(F)c(F)c(F)c(F)c1F`, -10.4%.

On to `Cc1nc(-c2ccc(NC(=O)c3cccs3)cc2)cs1`, for which the activation is -4.6%.

On to `O=C1N(c2ccc(Cl)cc2)C(c2ccc(Cl)cc2)N2CCCN12` (stereo unspecified), for which the activation is 3.2%. For the compound `Cc1sc2ncnc(Sc3nc4ccccc4s3)c2c1C`, the activation is 12.1%. For the compound `Cc1ccc(S(=O)(=O)C2C(=O)NC3(C)CC2c2ccccc2O3)cc1` (stereo unspecified), the activation was 0.7%. In the case of `COC(=O)c1ccc(OCC(O)CN(CCO)CC(O)Cn2ccc3ccccc32)cc1` (stereo unspecified) it was 8.9%. For `CC(C)Nc1nnc(SCC(=O)/C=C2\N(C)c3ccccc3C2(C)C)s1`, the activation is 0%. For the compound `COC(=O)Cc1ccc(NC(=S)NCc2ccccc2)cc1`, the activation is 1.6%. For the compound `Cc1ccc(NC(=S)N2CCN(c3ncccn3)CC2)cc1C`, the activation is -7.7%. In the case of `O=C(/C=C/c1ccccc1)Nc1nnc(SCC(=O)c2ccc3ccccc3c2)s1` it was 59.6%; in that of `COc1ccc(/C(N)=N/OC(=O)Cc2ccccc2)cc1`, -3.3%; in that of `COc1cc(OC)c(C(=O)Nc2ccccc2-c2ccccc2)cc1OC`, 6.2%. As for `CCCC(=O)Nc1cccc(NC(=S)NC(=O)C(C)Oc2ccc(Cl)cc2Cl)c1` (stereo unspecified), the figure is -4.3%; as for `O=C(NCCc1ccccn1)c1cc(-c2ccc(Cl)cc2)nc2ccccc12`, 0.7%.

Regarding `CCN(c1ccc(NC(=O)COC(=O)CCc2nc3ccccc3n2-c2ccccc2)cc1)C(C)C`, the activation was 5.2%. For `Cc1csc(=Nc2ccccc2)n1CCO`, the activation is 0.8%. In the case of `C=CCn1c(SCn2nnc3ccccc3c2=O)nnc1-c1ccc(Cl)cc1` it was 4.1%. In the case of `O=C(COC(=O)Cn1cnc2ccccc2c1=O)NCC12CC3CC(CC(C3)C1)C2` it was 5.2%; in that of `COc1ccc2c(CN3CCN(S(=O)(=O)c4cccs4)CC3)cc(=O)oc2c1`, 1.6%; in that of `COc1ccc(Nc2nc(N)nc(CSC(=S)N3CCC(C)CC3)n2)cc1`, 2.4%. Turning to `Cc1ccc(-c2nnc(-c3ccc(NC(=O)c4cccs4)cc3)o2)cc1`, the activation is 161% (active).

Consider `CC(=C/c1ccccc1)/C=N/NC(=O)c1cc(C)oc1C`, for which the activation was -1.7%.

On to `C/C(=N\NS(=O)(=O)c1ccc(Cl)cc1)c1ccc(NC(=O)c2ccco2)cc1`, for which the activation is -2.4%. Consider `CCN(CC)S(=O)(=O)c1ccc(C)c(NC(=O)COc2ccc(Br)cc2Cl)c1`, for which the activation is -2.8%. As for `COc1ccc(OC)c(/C=C/C(=O)OCC(=O)Nc2ccc3c(c2)OCCO3)c1`, the figure is -3.7%; as for `COc1ccccc1CN(C)C(=O)C1(c2ccc(Cl)cc2)CC1`, 11.3%. In the case of `COc1ccc(OCC(O)CNC(=O)Nc2ccc(Cl)cc2)cc1` (stereo unspecified) it was 7.7%; in that of `Cc1cccc(-n2c(C)cc(/C=N/NC(N)=S)c2C)c1`, -1.9%; in that of `COc1ccc(Br)cc1CN(C)CC(=O)Nc1cc([N+](=O)[O-])ccc1OC`, -0.1%.

Take `CCc1nnc(NC(=O)[C@@H](NC(=O)c2cccc(C)c2)C(C)C)s1`: the activation is -1.2%. In the case of `COc1ccc(NC(=O)c2ccc(C#CC(C)(C)O)cc2)cc1` it was 2.8%; in that of `O=C(Nc1ccccc1)/C(=C/c1ccc([N+](=O)[O-])cc1)NC(=O)c1ccccc1`, 29.4%; in that of `Cc1cc(Br)ccc1SCC(=O)OCC(=O)NCc1ccc2c(c1)OCO2`, 4.5%. In the case of `O=C(Nc1nnc(C2COc3ccccc3O2)o1)c1ccc(F)cc1` (stereo unspecified) it was 3%; in that of `COC(=O)C1=C(NC(=O)C(C)(C)C)CCS1`, 1.8%. As for `COc1cccc(N(C(=O)C2COc3ccccc3O2)C(C(=O)NC2CCCCC2)c2ccc(O)cc2)c1` (stereo unspecified), the figure is -0.8%; as for `Cc1cc(C)cc(C(=O)N2CCN=C2SCc2ccc([N+](=O)[O-])cc2)c1`, 0.8%.

For `COc1ccc([N+](=O)[O-])cc1NC(=O)C(C)OC(=O)C1c2ccccc2Oc2ccccc21` (stereo unspecified), the activation was -2.2%. In the case of `COc1cc(C(=O)NCc2nnc(SCC(=O)Nc3nc4ccc(C)cc4s3)o2)cc(OC)c1OC` it was 10.4%; in that of `C/C(CC1CC(C)(C)OC1=O)=N/Nc1nc(-c2ccccc2)cs1` (stereo unspecified), -0.2%; in that of `CCOC(=O)C1=C(C)N=C2c3ccccc3C(=O)C2C1c1ccc(Br)cc1` (stereo unspecified), 4.9%. Regarding `Cc1nn(C)c(Oc2ccccc2)c1CCNS(=O)(=O)c1ccc(F)cc1`, the activation was 4.8%.

Take `O=C(Nc1cc(C(F)(F)F)ccc1Cl)C(=O)N1CCCCC1`: the activation was 10.3%.

For `Cc1c(C(=O)NCCCc2ccccc2)cccc1[N+](=O)[O-]`, the activation was -3.8%. As for `COc1ccc(CN2C(=O)CC(Cc3ccc(C)cc3)C2=O)cc1OC` (stereo unspecified), the figure is -1.2%; as for `Cc1ccc(-c2nc(C)sc2CC(=O)OCC(=O)Nc2c(F)cccc2F)cc1`, -4%. In the case of `COc1ccc(C2Nc3ccccc3C(=O)N2c2ccc(F)cc2)cc1Cn1nnc2ccccc21` (stereo unspecified), the activation is -1.9%. In the case of `COc1ccc(C2c3c(C)nn(-c4ccccc4)c3NC(=O)N2c2ccccc2)cc1` (stereo unspecified) it was -1.5%.

The values are drawn from PubChem BioAssay AID1499 (Sanford-Burnham Center for Chemical Genomics, 2009).
